21 molecules from PubChem BioAssay (NCATS) can be followed below.

Inconclusive results are not listed. Calls of active or inactive are those of the source. Calls follow the shape of the dose curve; as a rule, active = well fitted inhibition curve with a large enough effect; inconclusive = small, poorly fitted or top-dose-only effect; inactive = flat fitted curve, though single readings scatter.

Test [1] has as its target Calcium and integrin-binding protein 1 (Homo sapiens) (UniProt Q99828). In words: Primary qHTS for Identification of Calcium Integrin Binding Protein 1 (CIB1) Competitor (AID 1508620).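 Also: GST tagged CIB1 binding a fluorescein labelled alphaIIb integrin peptide tracer; top concentration of the series differs between compounds.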 Particulars: CIB1-GST / FITC-alphaIIb peptide fluorescence polarization; series mostly up to 114 µM. The gist of the method:
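Fluorescence polarization competition: CIB1-GST (1 uM final) preincubated with compound 15 min at room temperature, then FITC-labeled alphaIIb peptide (100 nM final) added for another 15 min. Polarization read at Ex 480/Em 540.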

A short description of test [2]: Primary qHTS for inhibitors of nuclear receptor binding SET domain protein 2 (NSD2) in an isogenic RCH-ACV NSD2 p.E1099K mutant (9B) (AID 1645876). Also: nearly all actives have a fitted effect of over 70% in size. Also: potency is read from the fitted curve at half-maximal effect. Particulars: RCH-ACV (leukaemia line) NSD2 E1099K (9B) viability, CellTiter-Glo, 72 h; series mostly up to 44.9 µM. (In general: Quantitative high-throughput screening tests each substance at several concentrations.)
% is scaled to controls: 0 for no effect and ±100 for the full control effect.

Sequence of Calcium and integrin-binding protein 1 (Homo sapiens) (Q99828 whole entry, looked up): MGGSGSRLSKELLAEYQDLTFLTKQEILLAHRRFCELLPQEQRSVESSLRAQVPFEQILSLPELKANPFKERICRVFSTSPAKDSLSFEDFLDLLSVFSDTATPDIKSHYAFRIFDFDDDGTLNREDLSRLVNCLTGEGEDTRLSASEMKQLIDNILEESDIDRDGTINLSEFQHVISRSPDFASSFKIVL

Consider `OC[C@H]1O[C@@H](Oc2cc(O)c3c(c2)O[C@@H](c2ccc(O)cc2)[C@H](O)C3)[C@H](O)[C@@H](O)[C@@H]1O`, for which the Potency entry in test [1] and in test [2] was “inactive” in each case.

Take `NC1(C(=O)NC(CCO)c2ccc(Cl)cc2)CCN(c2ncnc3[nH]ccc23)CC1` (configuration not stated): in test [1], the Potency result is “inactive”. For the same molecule, the Potency in test [2] is 728 nM (active).

As to `C[C@@H]1O[C@@H](O[C@H]2[C@@H]3C=CO[C@@H](O[C@@H]4O[C@H](CO)[C@@H](O)[C@H](O)[C@H]4O)[C@@H]3[C@@]3(CO)O[C@@H]23)[C@H](OC(=O)/C=C/c2ccccc2)[C@H](O)[C@H]1O`, the Potency entry in test [1] and in test [2] was “inactive” in each case.

Regarding `CC(C)CC(=O)O[C@@H]1OC=C(CO[C@@H]2O[C@H](CO)[C@@H](O)[C@H](O)[C@H]2O)[C@H]2[C@@H]3O[C@H]3[C@@](O)(CO)[C@@H]12`, the Potency result in test [1] and in test [2] was “inactive” each time.

Consider `N#C[C@@H]1C[C@H](F)CN1C(=O)CNC1[C@H]2CN(C(=O)c3ccc(F)cc3)C[C@@H]12` (some centres not stated), for which the Potency entry in test [1] and in test [2] was “inactive” each time.

On to `CC1(C)CC2C(C1)C(C)(O)C13CC1(COC3=O)C2O` (configuration not stated), for which the Potency entry in test [1] and in test [2] was “inactive” in each case.

With `COc1ccc(/C=C\C(=O)O)c(O[C@@H]2O[C@H](CO)[C@@H](O)[C@H](O)[C@H]2O)c1`, the Potency entry in test [1] and in test [2] was “inactive” each time.

Regarding `C[C@@H]1O[C@@H](O[C@H]2[C@H](O)[C@@H](O[C@@H]3O[C@H](CO)[C@@H](O)[C@H](O[C@@H]4O[C@H](CO)[C@@H](O)[C@H](O)[C@H]4O)[C@H]3O)[C@H](O[C@H]3CC[C@@]4(C)C(=CC[C@@H]5C4CC[C@@]4(C)C5C[C@@H]5OC6(CC[C@@](C)(CO[C@@H]7O[C@H](CO)[C@@H](O)[C@H](O)[C@H]7O)O6)[C@@H](C)[C@@H]54)C3)O[C@@H]2CO)[C@H](O)[C@H](O)[C@H]1OC1OC(CO)C(O)C(O)C1O` (some centres not stated), the activity change, negative = inhibition in test [1] is -2.87% [at 12.4 µM] (inactive). In addition, in test [2], the outcome was “inactive [at 9.23 µM]”.

Regarding `OC[C@H]1O[C@@H](O[C@H]2[C@H](OCc3ccccc3)O[C@H](CO[C@@H]3OC[C@@H](O)[C@H](O)[C@H]3O)[C@@H](O)[C@@H]2O)[C@H](O)[C@@H](O)[C@@H]1O`, the Potency entry in test [1] and in test [2] was “inactive” in each case.

`C=C[C@]1(C)C=C2CCC3C(C)(CCC[C@@]3(C)C(=O)O)C2CC1` (some centres not stated): the Potency entry in test [1] and in test [2] was “inactive” in each case.

Consider `C=C[C@]1(C)C[C@H](O)[C@@H]2[C@H](OC(=O)[C@@H]2C)C1/C(C)=C/O[C@@H]1O[C@H](CO)[C@@H](O)[C@H](O)[C@H]1O` (some centres not stated), for which the Potency entry in test [1] and in test [2] was “inactive” throughout.

Take `C[C@H]1C(=O)N2c3ccccc3[C@@]3(O)C[C@@H]4C(=O)N[C@](C)(c5nc6ccccc6c(=O)n54)N1[C@@H]23`: the Potency entry in test [1] and in test [2] was “inactive” throughout.

Take `COc1ccc(/C=C/C(=O)O[C@@H]2[C@@H](O)[C@@H](O)[C@H](O[C@@H]3C=C(CO)[C@H]4[C@H](O[C@@H]5O[C@H](CO)[C@@H](O)[C@H](O)[C@H]5O)OC=C[C@H]43)O[C@H]2C)cc1O`: the Potency entry in test [1] and in test [2] was “inactive” throughout.

Consider `CC(=O)O[C@@H]1[C@@H](CO)O[C@@](CO)(O[C@H]2O[C@H](COC(=O)/C=C/c3ccccc3)[C@@H](O)[C@H](O)[C@H]2O)[C@H]1O`, for which the Potency result in test [1] and in test [2] was “inactive” each time.

Take `CC(=O)O[C@H]1CC(C)(C)CC2[C@@]13[C@H](O)C[C@]1(C)[C@@]2(CCC2[C@@]4(C)CC[C@H](O[C@@H]5OC[C@H](O[C@@H]6O[C@H](CO)[C@@H](O)[C@H](O)[C@H]6O[C@@H]6OC[C@@H](O)[C@H](O)[C@H]6O)[C@H](O)[C@H]5O[C@@H]5O[C@H](CO)[C@@H](O)[C@H](O)[C@H]5O)C(C)(C)C4CC[C@]21C)O[C@@H]3O` (some centres not stated): in test [1], the Potency result is “inactive”. Also, the Potency in test [2] was 346 nM (active).

With `COc1ccc2nc(S(=O)(=O)Cc3ncc(C)c(OC)c3C)[nH]c2c1`, the Potency entry in test [1] and in test [2] was “inactive” throughout.

As to `C=C1C[C@]23C[C@H]1CC[C@H]2C1=C[C@H]2OC(=O)[C@@](C)([C@H]1[C@@H]3C(=O)O)[C@H]2O`, the Potency result in test [1] and in test [2] was “inactive” in each case.

As for `CC(=O)C1=C(C)N(c2cccc(C(F)(F)F)c2)C(=O)N[C@H]1c1ccc(C#N)nc1`, in test [1], the Potency result was “inactive”. Moreover, in test [2], the activity change, negative = viability loss was -10.2% [at 9.23 µM] (inactive).

As to `Cc1cc(C)nc(NS(=O)(=O)c2ccc(NC(=S)NC(=O)COc3ccc(Br)cc3Cl)cc2)n1`, the Potency result in test [1] and in test [2] was “inactive” in each case.

Turning to `O=C(N/N=C/c1ccc(O)c(O)c1)c1cc2ccccc2cc1O`, the Potency entry in test [1] is “inactive”. Further, the Potency in test [2] is 6820 nM (active).

Turning to `C/C1=C\CCC(C)CCO[C@@H]2O[C@H](CO[C@@H]3OC[C@H](O)[C@H](O)[C@H]3OC1=O)[C@@H](O)[C@H](O)[C@H]2O` (some centres not stated), the Potency result in test [1] and in test [2] was “inactive” each time.
